# Reference: PubChem BioAssay AID1159580 (chemical genetic matrix, 2015)
# Hit rate of the full screen: of about 5,500 compounds, about 2,000 (36%) were called active. Another 18% or so got no clear call; they are omitted. The list shows a part of the results. Unmarked numbers belong to inactive results. Cut-off read from the data, not from the text of the source: active = normalized growth mostly below about 0.91 (no sharp cut-off); inconclusive = no clear call, values can overlap the other calls; inactive = mostly above about 0.92.
# Test: chemical genetic growth profiling, strain panel (AID 1159580);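 note: tested at 20 µM; growth read once vehicle control cultures reached saturation at 30 °C; 1 = growth at the plate median or of vehicle wells; lower values mean less growth of the strain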
# Details: S. cerevisiae deletion strains, growth OD
structure (smiles),measurement,setting,value
Cc1cc(Br)c(NC(=O)C(Cl)(Cl)Cl)c(Br)c1,normalized growth,"locus YAL013W, strain DEP1, active compounds read low",0.917 (active)
same,normalized growth,"locus YBR229C, strain ROT2, active compounds read low",0.911 (active)
same,normalized growth,"locus YDL101C, strain DUN1, active compounds read low",0.936
same,normalized growth,"locus YDR150W, strain NUM1, active compounds read low",0.909
same,normalized growth,"locus YEL061C, strain CIN8, active compounds read low",0.93
same,normalized growth,"locus YGR078C, strain PAC10, active compounds read low",0.905 (active)
same,normalized growth,"locus YHR030C, strain SLT2, active compounds read low",0.592 (active)
same,normalized growth,"locus YHR087W, strain rtc3, active compounds read low",0.899 (active)
same,normalized growth,"locus YJR043C, strain POL32, active compounds read low",0.927
same,normalized growth,"locus YJR075W, strain HOC1, active compounds read low",0.923
same,normalized growth,"locus YKL190W, strain CNB1, active compounds read low",0.958
same,normalized growth,"locus YLR039C, strain RIC1, active compounds read low",0.538 (active)
same,normalized growth,"locus YLR058C, strain SHM2 (second series), active compounds read low",0.907 (active)
same,normalized growth,"locus YLR085C, strain ARP6, active compounds read low",0.73 (active)
same,normalized growth,"locus YLR262C, strain YPT6, active compounds read low",0.579 (active)
same,normalized growth,"locus YML094W, strain GIM5, active compounds read low",0.944
same,normalized growth,"locus YMR219W, strain ESC1, active compounds read low",0.933 (active)
same,normalized growth,"locus YMR263W, strain SAP30, active compounds read low",0.96
same,normalized growth,"locus YMR307W, strain GAS1, active compounds read low",0.648 (active)
same,normalized growth,"locus YNL153C, strain GIM3, active compounds read low",0.947
same,normalized growth,"locus YNL298W, strain CLA4 (second series), active compounds read low",0.875
same,normalized growth,"locus YNL322C, strain KRE1, active compounds read low",0.94 (active)
same,normalized growth,"locus YNR030W, strain Alg12, active compounds read low",0.938
same,normalized growth,"locus YOL006C, strain TOP1, active compounds read low",0.615 (active)
same,normalized growth,"locus YPL055C, strain LGE1, active compounds read low",0.919
same,normalized growth,"locus YPL241C, strain CIN2, active compounds read low",0.939
same,normalized growth,"locus YPR135W, strain CTF4, active compounds read low",0.736
